About 1,100 (1.7%) of roughly 63,000 compounds were called active. This is one part of a sample in which actives are shown more often than they occur. Potency and affinity values are given separately. Unmarked numbers belong to inactive results. Rule as the data show it: active = cytotoxicity above about 50%; inactive = the rest.

This assay in a line: cytotoxicity in HPDE-C7 cells, cell-based, fluorescence, HTS (AID 430).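 Also: cells exposed to compound for 48 hours before viability readout; 0% = vehicle and 100% = reference cytotoxic drug.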 As to conditions: HPDE-C7 pancreatic duct cells viability, at 10 µM, active compounds read high.
As for `Brc1cnn(-c2nc(N3CCOCC3)nc(N3CCOCC3)n2)c1`, the cytotoxicity was 5.8%.

As to `CCn1c(C2CC(=O)N(Cc3ccccc3)C2)nc2ccccc21` (configuration not stated), the cytotoxicity was -14.7%. Under `COC(=O)C1=C(C)NC(=O)CC1c1cccc(Cl)c1Cl` (configuration not stated) stands -12.9%; under `CCn1ncc(C2=NOC(C(=O)NCc3ccccc3)C2)c1C` (configuration not stated), 54.7% (active). `c1ccc(OCc2nn3c(Cn4nnc5ccccc54)nnc3s2)cc1`: the cytotoxicity was -15.5%. In the case of `Cc1cc(C)c2nc(N3CCCN(C(=O)c4cnccn4)CC3)c(C#N)cc2c1`, the cytotoxicity is -0.7%. Then `Cc1ccc(Nc2nc(CSc3nnnn3-c3ccccc3)cc(=O)[nH]2)cc1`, with 12%. Under `CSc1nc(-c2ccco2)nn1C(=O)c1ccco1` stands -12.1%; under `CCOC(=O)C1=C(C)N=C2SC(C)C(=O)N2C1/C=C/c1ccccc1OC` (configuration not stated), -8.3%. For the compound `Cc1cc2cc(CCNC(=O)CC(C)C)c(=O)[nH]c2cc1C`, the cytotoxicity is 3.7%.

Consider `CCCCCC1CCC(C(=O)O)CC1` (configuration not stated), for which the cytotoxicity was -12.7%. Then `Cc1[nH]nc2c1C1(CCN(C(=O)c3ccccc3)CC1)C(C#N)=C(N)O2`, with -19.1%; and `COc1ccccc1-c1nnc(NC(=O)c2ccc(S(=O)(=O)N(C)Cc3ccccc3)cc2)o1`, with 55.9% (active). Under `CN(C)CCCNC(=O)Cc1ccc(Br)cc1` stands -3.8%.

With `N#C/C(=C(/O)COC(=O)c1ccc2c(c1)OCCO2)c1nc2ccccc2[nH]1`, the cytotoxicity is 24.1%. Under `COc1ccc(CCN2CC(C(=O)O)CC2=O)cc1` (configuration not stated) stands 1.2%; under `O=C(CN1C(=O)C2CC=C(Cl)CC2C1=O)N1CCOCC1` (configuration not stated), -3.5%; under `COc1cc(C2Nc3cccc4cccc(c34)N2)cc(OC)c1O`, 56.8% (active).

Regarding `CCn1c(SC/C=C/c2ccccc2)nnc1-c1cnccn1`, the cytotoxicity is -18.9%.

In the case of `Oc1ccccc1-c1nc(NCC2CCCO2)c2ccccc2n1` (configuration not stated), the cytotoxicity is 46.8%. Then `Cc1ccccc1CSc1ncc(C#N)c(N)n1`, with -10.1%. Under `CCCOc1ccc2ccccc2c1/C=N/n1c(C)nnc1-n1nc(C)cc1C` stands 41.9%; under `c1ccc(-c2csc(Nc3cccnc3)n2)nc1`, 3.7%. Under `Cc1c(C(=O)NCCc2ccccc2)oc2ccc(S(=O)(=O)N3CCOCC3)cc12` stands -7.6%; under `Cc1ccc(O)c(C(=O)c2cnc3c(c2)CN(CCC(C)C)C(=O)N3)c1`, -5.5%; under `COc1ccc(C2=NOC(C(=O)NCc3ccc(F)cc3)C2)cc1OC` (configuration not stated), 55.2% (active).

On to `CCC(=O)Nc1nonc1-c1nc2ccccc2n1CC(C)C`, for which the cytotoxicity was 25.7%. Under `Cc1nnc2sc(-c3cccc(NC(=O)c4ccc(-c5cccc(Cl)c5)o4)c3)nn12` stands 0.6%; under `c1csc(-c2csc(-c3cccs3)n2)c1`, -4.7%. Under `CCOc1ccccc1C1CC(=O)Nc2cc3c(cc21)OCO3` (configuration not stated) stands 59.7% (active); under `O=C(NCCSCc1ccco1)Nc1ccc(Cl)cc1`, -8.4%. Under `CCOC(=O)CSC1=C(C#N)C(c2sccc2C)CC(=O)N1` (configuration not stated) stands 63.5% (active); under `COC(=O)c1ccc(Cl)c(NC(=O)CN2CCOCC2)c1`, 0.1%; under `O=C(NCc1ccc2c(c1)OCO2)c1cccc(Cl)c1`, -4.3%.

Consider `CCOc1cccc2cc(-c3nnc(-c4ccccc4)o3)c(=O)oc12`, for which the cytotoxicity is -14.9%. Then `N#Cc1c(NC(=O)Cn2c(=O)oc3ccccc32)oc(-c2ccccc2)c1-c1ccccc1`, with 72% (active); and `CC1(C)CC(=O)C2=C(C1)NC(SCC(=O)Nc1ccccc1)=C(C#N)C2c1ccco1` (configuration not stated), with -16.1%; and `COc1ccc(C(=O)CSc2nnc(-c3ccc(C)cc3)o2)cc1`, with -8.2%.

`CCCCN(CC)S(=O)(=O)c1ccc(C(=O)Nc2nnc(-c3cccs3)o2)cc1`: the cytotoxicity is 49%.

On to `Cc1cnc(-c2nnc(N(C)C(=O)C3CCCO3)s2)cn1` (configuration not stated), for which the cytotoxicity is -5.4%. Take `Cc1c(C(=O)OCCOC(C)C)[nH]c2c1C(=O)CC(C)(C)C2`: the cytotoxicity was -12%.

With `CCn1c2c(c3cc(C(=O)O)ccc31)CCCC2=O`, the cytotoxicity was -6.9%. Then `Cn1cccc1Cc1nnc(SCC(=O)NCC2CCCO2)n1-c1ccc(F)cc1` (configuration not stated), with 0.9%.

Regarding `COc1ccc(-c2nnc(Nc3nc4c(OC)cccc4s3)o2)cc1`, the cytotoxicity was 85.9% (active). Then `O=C(c1ccccc1C(=O)N1CCN(c2ccc(F)cc2)CC1)N1CCN(c2ccc(F)cc2)CC1`, with 2.5%. Then `COCCOC(=O)C1=C(C)NC(SCC(=O)NC(C)(C)C)=C(C#N)C1c1ccco1` (configuration not stated), with 10.7%; and `CC(CN1CCOCC1)OC(=O)c1ccc2c(c1)OCCO2` (configuration not stated), with 4.5%; and `Cc1cccc(N2CCN(c3nnnn3-c3ccccc3)CC2C)c1` (configuration not stated), with 0.6%. Under `CC1=C(C(=O)OCc2ccccc2)C(c2ccc(C)o2)C2=C(CCCC2=O)N1` (configuration not stated) stands 54.4% (active).

As to `O=C(NCc1cccnc1)C1CC(c2ccc(F)cc2)=NO1` (configuration not stated), the cytotoxicity is -10.8%. Then `Cc1cc(NC(=O)CS(=O)(=O)c2cn(Cc3cccc(F)c3)c3ccccc23)no1`, with -2.5%; and `CCc1c(O)nc(SCC(=O)Nc2ccccc2)n(-c2ccccc2)c1=O`, with 23%; and `NC(=O)c1ccsc1NC(=O)COC(=O)c1ccccc1NCc1ccco1`, with 0.6%. Then `CCOc1cccc(C(=O)Nc2cccc(-c3nc4ncccc4o3)c2C)c1`, with 4.2%; and `Cc1ccc2cc(CN(Cc3cccs3)C(=O)c3ccco3)c3nnnn3c2c1C`, with 22.1%; and `Cc1ccc(S(=O)(=O)NC(=O)Nn2c(C)nnc2C)cc1`, with -7.7%. Then `NS(=O)(=O)c1ccc(Nc2nc(-c3ccc(O)cc3)cs2)cc1`, with -1.2%; and `COc1ccc(N2CCN(CC(O)c3c[nH]c4ccc(OC)cc34)CC2C)cc1` (configuration not stated), with 41.3%.

As for `CCOC(=O)c1ccc(NC(=O)CSc2nc3c(c(=O)n2C)SC(C)C3)cc1` (configuration not stated), the cytotoxicity was 1.1%. As to `O=C(CSc1nnnn1Cc1ccccc1)N1CCN(c2ccccc2)CC1`, the cytotoxicity was 7.7%. With `CCCSc1nnc(NC(=O)Nc2ccc(F)cc2)s1`, the cytotoxicity is 69.6% (active).

For `Cc1noc(C)c1COC(=O)CCN1c2ccccc2Sc2ccccc21`, the cytotoxicity was -8%.

These data come from PubChem BioAssay AID430 (Sanford-Burnham Center for Chemical Genomics, 2006).
